Compound activity deposited in PubChem by several laboratories.
ANO1 activ = activates or potentiates the mouse TMEM16A chloride channel; HEK293 TMEM16A/YFP-H148Q/I152L, iodide quench fluorescence; stronger effect = lower value; B-score at 10 µM; actives 0.3% (n = 340,000); AID 623877;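 active means fluorescence-ratio B-score plate-corrected deviation score at least 3 library SD below zero, with starting fluorescence score within 5 deviations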;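 further: channel opened by trigger with iodide after compound preincubation; score built on the fluorescence ratio of max minus min over baseline; more negative score means more quench and so TMEM16A activation or potentiation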
CHO-K1 Ca antag = counter-screen for M1 antagonists: effect in parental CHO-K1 cells | AID 602250 | inhibition, % at 3 µM | ATP-induced calcium, Fluo-8 fluorescence | actives 0.6% (n = 360,000);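 active means inhibition above a per-plate cutoff, the plate's mean sample inhibition plus 3 SD, cut at about 24% in these data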
CHO-K1 Ca ag = M1 agonist counterscreen hit in parental CHO-K1 cells. actives 0.48% (n = 360,000). activation, % at 3 µM. AID 602248. Fluo-8 calcium fluorescence; scaled to maximal ATP response, vehicle zero; in the data active means activation above about 15%;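 further: untransfected CHO-K1 host cells lacking M1 receptor as counterscreen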
CHO-K1 Ca PAM = M1 PAM counterscreen hit in parental CHO-K1 cells; activation, % at 3 µM; AID 602247; actives 0.02% (n = 360,000); ATP EC20, Fluo-8 calcium fluorescence; 0% at ATP EC20, 100% at ATP max;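 active means activation above the run cutoff, the mean activation of all test compounds plus 3 SD, cut at about 40% in these data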;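 further: peak over basal fluorescence ratio in a 140 s read after ATP addition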
ANO1 block = blocks the mouse calcium-activated chloride channel TMEM16A; Q8BHY3; HEK293 TMEM16A/YFP iodide influx fluorescence, ionomycin; normalized B-score (activity score, 25-100; higher = stronger inhibition) at 10 µM; actives 1.2% (n = 310,000);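 active means ratio plate-corrected score three or more library SD toward inhibition, starting fluorescence score within five deviations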;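 further: score derived from kinetic fluorescence span divided by baseline fluorescence per well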
NTR1 ag = activates human neurotensin receptor 1; P30989; NTR1-U2OS beta-arrestin-GFP spot imaging, agonist mode; activation, % at 20 µM; actives 0.17% (n = 330,000); AID 493036;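 active means activation at or above 40% of the spot to cytoplasm intensity ratio, with at least 20 cells analyzed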
Target sequence (P30989 whole entry, looked up): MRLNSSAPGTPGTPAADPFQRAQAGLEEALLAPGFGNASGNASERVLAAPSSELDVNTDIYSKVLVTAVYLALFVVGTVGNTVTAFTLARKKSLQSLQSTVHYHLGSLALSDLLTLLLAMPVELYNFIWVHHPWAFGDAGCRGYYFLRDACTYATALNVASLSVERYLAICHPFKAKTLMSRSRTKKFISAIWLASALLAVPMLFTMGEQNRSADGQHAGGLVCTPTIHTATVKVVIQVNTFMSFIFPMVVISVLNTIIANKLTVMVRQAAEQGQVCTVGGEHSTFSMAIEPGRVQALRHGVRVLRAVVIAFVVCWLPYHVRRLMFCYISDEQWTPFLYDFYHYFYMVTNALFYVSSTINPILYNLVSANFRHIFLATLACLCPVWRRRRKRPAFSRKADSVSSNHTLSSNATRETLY
Large screens that a line does not name were inactive. Shown are actives, neighbours in structure and some others; about 2.2% of the full set was active somewhere.

CN1CCN(c2cc(-c3cc(O)c4ncccc4c3)ccn2)CC1	none (no result: ANO1 block)
Cc1cc(C)c(C#N)c(SCc2nnc(-c3ccccc3)o2)n1	CHO-K1 Ca antag 25
CCOC(=O)[C@]12CCC=C1N(Cc1ccc3c(c1)OCO3)C(=O)[C@H](CC(=O)N1CCSCC1)C2	none (no result: ANO1 activ, ANO1 block, NTR1 ag)
COc1ccc(-c2cc(C(F)(F)F)n3nc(C(=O)Nc4c(C)n(C)n(-c5ccccc5)c4=O)c(Cl)c3n2)cc1	CHO-K1 Ca antag 26.0
O=C(c1[nH]c(C(F)(F)F)nc1-c1ccccc1)N1CCCN(Cc2ccc(F)cc2)CC1	none (no result: ANO1 activ, ANO1 block, NTR1 ag)
CCCCCC(=O)N1C[C@H](n2cc(C3CC3)nn2)[C@@H](O)C[C@@H]1c1ccc(Cl)cc1	none (no result: ANO1 activ, ANO1 block, NTR1 ag)
C#CC[N+](C)(C)CCCCCCCCCCCC	CHO-K1 Ca ag 24
O=C(O)CNS(=O)(=O)c1ccc(Br)s1	none
CCc1ccc(NC(=O)c2ccc3c(=O)n4c(nc3c2)CCCCC4)cc1	none
Cn1c(Sc2ccc(Br)cc2)c(C=O)c2ccccc21	ANO1 block 100
NS(=O)(=O)c1ccc(CCNC(=O)c2ccccc2F)cc1	CHO-K1 Ca antag 28
Cc1ccccc1Cn1c(C)nc2ccccc21	CHO-K1 Ca antag 29
COc1cc(F)ccc1-c1csc(C(C)(O)c2ccccc2)n1 (stereo unspecified)	none (no result: ANO1 activ, ANO1 block, NTR1 ag)
CCC(Sc1nc2cc(OC)c(OC)cc2c(=O)n1CCc1ccc(S(N)(=O)=O)cc1)C(=O)NCCOC (stereo unspecified)	ANO1 activ -4.7
O=C(Nc1ccccc1Cl)c1ccccc1Cl	none
CCOc1ccccc1NC(=O)C(Sc1ccccc1)c1ccccc1 (stereo unspecified)	ANO1 block 100
COc1cc(OC)cc(C(=O)N(Cc2ccco2)c2c(N)n(Cc3ccccc3)c(=O)[nH]c2=O)c1	none (no result: ANO1 block, NTR1 ag)
Cc1nnc2c(-c3ccccc3)nc3ccccc3n12	ANO1 activ -16
COc1ccc(/C(C)=N/NC(=O)c2ccc(CSc3nncn3C)cc2)cc1	CHO-K1 Ca ag 15
CC(C)(c1ccccc1)c1ccc(OCC(O)CNC2CCN(Cc3ccccc3)CC2)cc1 (stereo unspecified)	ANO1 block 100
CS(=O)(=O)c1ccc(C(=O)OCc2nnc(-c3ccccc3)o2)cc1[N+](=O)[O-]	ANO1 activ -46.2 (no result: ANO1 block, NTR1 ag)
CCCC(=O)N1CCC1(C)C(=O)Nc1ccc(-n2cccc2)cc1 (stereo unspecified)	none (no result: ANO1 activ, ANO1 block, NTR1 ag)
COc1cccc(C#CC2=CC(=O)CC(C)(C)C2)c1	none (no result: ANO1 activ, ANO1 block, NTR1 ag)
CN(CCc1cnn(C)c1)Cc1cn[nH]c1-c1ccc(-c2ccccc2)cc1	ANO1 activ -5.57
COCCC1CCCCN1C(=O)c1cc(COc2ccc(-n3cncn3)cc2)on1 (stereo unspecified)	CHO-K1 Ca antag 25.4
CC(C)(C)C(=O)OC/C(N)=N/OC(=O)c1ccc(Cl)cc1	CHO-K1 Ca ag 16
COc1ccccc1NC(=O)CSc1nnnn1-c1ccc2c(c1)OCO2	ANO1 activ -7.5
Cc1ccccc1Nc1nc(N)nc(CSc2nc3ccccc3c(=O)n2C)n1	CHO-K1 Ca antag 29, CHO-K1 Ca ag 18
NC(=O)c1nsc(C(=O)N(c2cccc(F)c2)C(C(=O)NCC2CCCO2)c2cccs2)c1N (stereo unspecified)	CHO-K1 Ca ag 16.0
C[C@H](CO)N1C[C@H](C)[C@@H](CN(C)C)Oc2c(NS(=O)(=O)c3ccc(F)cc3)cccc2C1=O	none (no result: ANO1 block)
COc1cccc(-n2c(C)c(C(C)=O)c(C(C)=O)c2C)c1	ANO1 activ -13.2
Cc1cccc(C)c1NC(=O)C1c2ccccc2OCC(=O)N1CCc1ccccc1 (stereo unspecified)	none (no result: ANO1 activ, ANO1 block, NTR1 ag)
Cc1ccnc(NS(=O)(=O)c2ccc3c(c2)CCO3)c1	none (no result: ANO1 activ, CHO-K1 Ca antag, CHO-K1 Ca ag, CHO-K1 Ca PAM)
CCC1CCCCN1C(=O)c1cc(COc2ccc3ncccc3c2)on1 (stereo unspecified)	CHO-K1 Ca antag 27.1, CHO-K1 Ca ag 16.0, ANO1 block 25
O=C(NCC(c1ccco1)N1CCc2ccccc21)C(=O)Nc1ccccc1 (stereo unspecified)	CHO-K1 Ca antag 24.5
O=C(O)Cc1cc(I)c(Oc2ccc(O)c(I)c2)c(I)c1	ANO1 block 100 (no result: ANO1 activ, CHO-K1 Ca antag, CHO-K1 Ca ag, CHO-K1 Ca PAM)
Cc1ccccc1NS(=O)(=O)c1cc2c3c(c1)CC(=O)N3CCC2	CHO-K1 Ca ag 17.1
Cc1[nH]n(-c2ccccc2)c(=O)c1C(C[N+](=O)[O-])c1ccccc1Cl (stereo unspecified)	none
CCOC(=O)N1CCN(c2nc(-c3ccc(Cl)cc3)cs2)CC1	none
COc1ccc(C(CC(=O)Nc2nccs2)n2cccc2)cc1 (stereo unspecified)	none
CCOC(=O)C1=CN(Cc2cccc(F)c2)S(=O)(=O)N(C)C1CCc1ccccc1 (stereo unspecified)	none (no result: ANO1 activ, ANO1 block)
Cc1ccc(Cn2nnc3c(=O)[nH]c(C4CCCN(C(=O)Nc5ccc(F)cc5F)C4)nc32)cc1 (stereo unspecified)	none
Cc1cccc(NC(=O)COC(=O)c2nn(-c3ccccc3C(F)(F)F)cc2O)c1C	none (no result: ANO1 activ, ANO1 block, NTR1 ag)
COc1ccc(Cl)cc1NC(=S)NCCc1ccc(S(N)(=O)=O)cc1	ANO1 activ -6.2
O=C(Nc1ccc(S(=O)(=O)Nc2ncccn2)cc1)c1ccc(Br)o1	CHO-K1 Ca ag 17.6
O=C1c2ccccc2C(=O)N1CCCc1nc2ccccc2c(=O)n1CCCn1ccnc1	CHO-K1 Ca antag 30.1 (no result: ANO1 activ)
CCn1c2ccccc2c2nc3cc(C(=O)O)ccc3nc21	CHO-K1 Ca antag 24 (no result: ANO1 block, NTR1 ag)
CCN1CCCC(Sc2nc3c([nH]2)c(=S)n(C)c(=O)n3C)C1 (stereo unspecified)	CHO-K1 Ca ag 16
CC1=C(C(=O)N2CCCC(C(=O)c3cccc(C(F)(F)F)c3)C2)OCCO1 (stereo unspecified)	none
CN(Cc1cnc2nc(N)nc(N)c2n1)c1ccc(C(=O)NC(CCC(=O)O)C(=O)O)c2ccccc12 (stereo unspecified)	none (no result: ANO1 block, NTR1 ag)
Cc1cc(C(=O)CSc2nc3ccccc3[nH]2)c(C)n1Cc1ccco1	CHO-K1 Ca antag 27
CC(C)Oc1cccc(C(=O)Nc2nnc([C@H]3C[C@H](O)[C@@H](CO)O3)s2)c1	none (no result: ANO1 activ, ANO1 block, NTR1 ag)
CN(C)S(=O)(=O)c1ccc(C(=O)OCc2nnc(-c3ccccc3)o2)cc1	none
NNC(=O)c1cc(C23CC4CC(CC(C4)C2)C3)[nH]n1	CHO-K1 Ca ag 17
O=C(NCC(c1cccs1)N1CCOCC1)c1ccccc1NS(=O)(=O)c1ccc(Cl)c([N+](=O)[O-])c1 (stereo unspecified)	CHO-K1 Ca ag 15.6, ANO1 block 25
NS(=O)(=O)c1ccc(CCNC(=O)CNC(=O)c2ccccc2F)cc1	none
